Reference: PubChem BioAssay AID1159580 (chemical genetic matrix, 2015)
“And” between values parts separate entries of the source, which are not always exact repeats. Equal values may be shown once. The whole screen tested about 5,500 compounds, of which about 2,000 (36%) were called active. Not shown: some 18% with an inconclusive outcome. Cut-off read from the data, not from the text of the source: active = normalized growth mostly below about 0.91 (no sharp cut-off); inconclusive = no clear call, values can overlap the other calls; inactive = mostly above about 0.92. The list shows a part of the results.

Experiment: chemical genetic growth profiling, strain panel (AID 1159580);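 note: tested at 20 µM; growth read once vehicle control cultures reached saturation at 30 °C; 1 = growth at the plate median or of vehicle wells; lower values mean less growth of the strain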
Details: S. cerevisiae deletion strains, growth OD

Measured: normalized growth

CC1CNCCN1S(=O)(=O)c1cccc2cnccc12 (stereo unspecified)
inactive: locus YAL013W, strain DEP1, stronger effect = lower value 1.01 and 1 | locus YAL040C, strain CLN3, stronger effect = lower value 1.09 and 0.997 | locus YCL061C, strain MRC1 (second series), stronger effect = lower value 0.998 and 1.01 | locus YDR150W, strain NUM1, stronger effect = lower value 1 | locus YDR363W, strain ESC2, stronger effect = lower value 0.993 and 1.01 | locus YER002W, strain NOP16, stronger effect = lower value 0.988 and 1.01 | locus YGR078C, strain PAC10, stronger effect = lower value 1.01 | locus YMR263W, strain SAP30, stronger effect = lower value 1 | locus YNL153C, strain GIM3, stronger effect = lower value 0.991 | locus YNL175C, strain NOP13, stronger effect = lower value 0.996 and 0.999 | locus YNL197C, strain WHI3, stronger effect = lower value 1.01 | locus YNL224C, strain SQS1, stronger effect = lower value 1.02 | locus YNL322C, strain KRE1, stronger effect = lower value 0.999 | locus YOR083W, strain WHI5 (second series), stronger effect = lower value 1 and 1.03 | locus YPL055C, strain LGE1, stronger effect = lower value 1.01 | locus YPL241C, strain CIN2, stronger effect = lower value 0.996
